Data from PubChem BioAssay AID1159580 (chemical genetic matrix, 2015).
Hit rate of the full screen: of about 5,500 compounds, about 2,000 (36%) were called active. Another 18% or so got no clear call; they are omitted. Cut-off read from the data, not from the text of the source: active = normalized growth mostly below about 0.91 (no sharp cut-off); inconclusive = no clear call, values can overlap the other calls; inactive = mostly above about 0.92. The list shows a part of the results.

Test: chemical genetic growth profiling, strain panel (AID 1159580);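 note: tested at 20 µM; growth read once vehicle control cultures reached saturation at 30 °C; 1 = growth at the plate median or of vehicle wells; lower values mean less growth of the strain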
Conditions: growth OD
[1] = S. cerevisiae deletion strains, locus YDL101C, strain DUN1, stronger effect = lower value
[2] = S. cerevisiae deletion strains, locus YGR229C, strain SMI1, stronger effect = lower value
[3] = S. cerevisiae deletion strains, locus YHR030C, strain SLT2, stronger effect = lower value
[4] = S. cerevisiae deletion strains, locus YMR263W, strain SAP30, stronger effect = lower value
[5] = S. cerevisiae deletion strains, locus YNL153C, strain GIM3, stronger effect = lower value
[6] = S. cerevisiae deletion strains, locus YNL322C, strain KRE1, stronger effect = lower value
[7] = S. cerevisiae deletion strains, locus YPL055C, strain LGE1, stronger effect = lower value
[8] = S. cerevisiae deletion strains, locus YPL241C, strain CIN2, stronger effect = lower value

Measured: normalized growth

COc1ccc(CNc2ccccc2-c2nc3ccccc3[nH]2)cc1
inactive: S. cerevisiae deletion strains, locus YAL013W, strain DEP1, stronger effect = lower value 0.967 | S. cerevisiae deletion strains, locus YBR229C, strain ROT2, stronger effect = lower value 0.944 | S. cerevisiae deletion strains, locus YCL061C, strain MRC1, stronger effect = lower value 0.941 | [1] 0.937 | S. cerevisiae deletion strains, locus YDR150W, strain NUM1, stronger effect = lower value 0.934 | S. cerevisiae deletion strains, locus YGR078C, strain PAC10, stronger effect = lower value 0.952 | [2] 0.95 | S. cerevisiae deletion strains, locus YHR087W, strain rtc3, stronger effect = lower value 0.92 | S. cerevisiae deletion strains, locus YJL187C, strain SWE1, stronger effect = lower value 0.978 | S. cerevisiae deletion strains, locus YJR043C, strain POL32, stronger effect = lower value 0.957 | S. cerevisiae deletion strains, locus YJR075W, strain HOC1, stronger effect = lower value 0.937 | S. cerevisiae deletion strains, locus YLR058C, strain SHM2 (second series), stronger effect = lower value 0.956 | S. cerevisiae deletion strains, locus YML094W, strain GIM5, stronger effect = lower value 0.882 | S. cerevisiae deletion strains, locus YMR219W, strain ESC1, stronger effect = lower value 0.983 | [4] 0.948 | S. cerevisiae deletion strains, locus YNL128W, strain TEP1, stronger effect = lower value 0.917 | [5] 0.959 | [6] 0.978 | [7] 0.797
active: S. cerevisiae deletion strains, locus YDL134C, strain PPH21, stronger effect = lower value 0.87 | S. cerevisiae deletion strains, locus YEL061C, strain CIN8, stronger effect = lower value 0.861 | [3] 0.431 | S. cerevisiae deletion strains, locus YKL190W, strain CNB1, stronger effect = lower value 0.881 | S. cerevisiae deletion strains, locus YLR039C, strain RIC1, stronger effect = lower value 0.529 | S. cerevisiae deletion strains, locus YLR085C, strain ARP6, stronger effect = lower value 0.514 | S. cerevisiae deletion strains, locus YLR262C, strain YPT6, stronger effect = lower value 0.648 | S. cerevisiae deletion strains, locus YMR307W, strain GAS1, stronger effect = lower value 0.52 | S. cerevisiae deletion strains, locus YNL298W, strain CLA4 (second series), stronger effect = lower value 0.789 | S. cerevisiae deletion strains, locus YNR030W, strain Alg12, stronger effect = lower value 0.867 | S. cerevisiae deletion strains, locus YOL006C, strain TOP1, stronger effect = lower value 0.57 | [8] 0.818 | S. cerevisiae deletion strains, locus YPR135W, strain CTF4, stronger effect = lower value 0.498 | S. cerevisiae strains, strain wild type, stronger effect = lower value 0.881

C#CC(N)CCC(=O)O (configuration not stated)
inactive: S. cerevisiae deletion strains, locus YAL040C, strain CLN3, stronger effect = lower value 1.02 | S. cerevisiae deletion strains, locus YCL061C, strain MRC1 (second series), stronger effect = lower value 1.01 | S. cerevisiae deletion strains, locus YER002W, strain NOP16, stronger effect = lower value 1.01 | [2] 1.01 | [4] 1.01 | [5] 1 | S. cerevisiae deletion strains, locus YNL175C, strain NOP13, stronger effect = lower value 1.02 | S. cerevisiae deletion strains, locus YNL197C, strain WHI3, stronger effect = lower value 1.02 | S. cerevisiae deletion strains, locus YNL224C, strain SQS1, stronger effect = lower value 1 | [6] 1.01 | S. cerevisiae deletion strains, locus YOR083W, strain WHI5 (second series), stronger effect = lower value 0.988 | [7] 0.989 | [8] 1.01

S=C(Nc1cc(Cl)c(Cl)cc1Cl)Nc1ccccc1Br
active: [3] 0.67 | S. cerevisiae deletion strains, locus YLR113W, strain HOG1, stronger effect = lower value 0.828 | S. cerevisiae deletion strains, locus YPL256C, strain CLN2, stronger effect = lower value 0.809
inactive: S. cerevisiae deletion strains, locus YAR019C, strain CDC15, stronger effect = lower value 0.958 | S. cerevisiae deletion strains, locus YBL105C, strain PKC1, stronger effect = lower value 0.969 | S. cerevisiae deletion strains, locus YBR135W, strain CKS1, stronger effect = lower value 0.964 | S. cerevisiae deletion strains, locus YBR136W, strain MEC1, stronger effect = lower value 0.953 | S. cerevisiae deletion strains, locus YBR160W, strain CDC28, stronger effect = lower value 0.961 | S. cerevisiae deletion strains, locus YDL017W, strain CDC7, stronger effect = lower value 0.963 | S. cerevisiae deletion strains, locus YDL028C, strain MPS1, stronger effect = lower value 0.953 | [1] 0.977 | S. cerevisiae deletion strains, locus YDL108W, strain KIN28, stronger effect = lower value 0.958 | S. cerevisiae deletion strains, locus YDL132W, strain cdc53, stronger effect = lower value 0.96 | S. cerevisiae deletion strains, locus YDL214C, strain PRR2, stronger effect = lower value 0.884 | S. cerevisiae deletion strains, locus YDR052C, strain DBF4, stronger effect = lower value 0.97 | S. cerevisiae deletion strains, locus YDR054C, strain cdc34, stronger effect = lower value 0.969 | S. cerevisiae deletion strains, locus YDR226W, strain ADK1, stronger effect = lower value 0.947 | S. cerevisiae deletion strains, locus YDR477W, strain SNF1, stronger effect = lower value 0.875 | S. cerevisiae deletion strains, locus YER123W, strain YCK3, stronger effect = lower value 0.833 | S. cerevisiae deletion strains, locus YER133W, strain GLC7, stronger effect = lower value 0.87 | S. cerevisiae deletion strains, locus YFL009W, strain cdc4, stronger effect = lower value 0.963 | S. cerevisiae deletion strains, locus YFL029C, strain CAK1, stronger effect = lower value 0.949 | S. cerevisiae deletion strains, locus YFR003C, strain YPI1, stronger effect = lower value 0.969 | S. cerevisiae deletion strains, locus YFR019W, strain FAB1, stronger effect = lower value 0.899 | S. cerevisiae deletion strains, locus YFR028C, strain CDC14, stronger effect = lower value 0.943 | S. cerevisiae deletion strains, locus YGR040W, strain KSS1, stronger effect = lower value 0.861 | S. cerevisiae deletion strains, locus YGR052W, strain FMP48, stronger effect = lower value 0.848 | S. cerevisiae deletion strains, locus YGR092W, strain DBF2, stronger effect = lower value 0.77 | S. cerevisiae deletion strains, locus YHR079C, strain IRE1, stronger effect = lower value 0.82 | S. cerevisiae deletion strains, locus YHR082C, strain KSP1, stronger effect = lower value 0.822 | S. cerevisiae deletion strains, locus YHR205W, strain SCH9, stronger effect = lower value 0.812 | S. cerevisiae deletion strains, locus YIL147C, strain SLN1, stronger effect = lower value 0.939 | S. cerevisiae deletion strains, locus YJL095W, strain BCK1, stronger effect = lower value 0.796 | S. cerevisiae deletion strains, locus YJL128C, strain PBS2, stronger effect = lower value 0.927 | S. cerevisiae deletion strains, locus YJL157C, strain FAR1, stronger effect = lower value 0.898 | S. cerevisiae deletion strains, locus YJR016C, strain ILV3, stronger effect = lower value 0.961 | S. cerevisiae deletion strains, locus YJR066W, strain TOR1 (second series), stronger effect = lower value 0.848 | S. cerevisiae deletion strains, locus YJR066W, strain TOR1, stronger effect = lower value 0.786 | S. cerevisiae deletion strains, locus YKL048C, strain ELM1, stronger effect = lower value 0.911 | S. cerevisiae deletion strains, locus YKL067W, strain YNK1, stronger effect = lower value 0.892 | S. cerevisiae deletion strains, locus YKL101W, strain HSL1, stronger effect = lower value 0.842 | S. cerevisiae deletion strains, locus YKL193C, strain SDS22, stronger effect = lower value 0.96 | S. cerevisiae deletion strains, locus YKL203C, strain TOR2, stronger effect = lower value 0.913 | S. cerevisiae deletion strains, locus YLR133W, strain CKI1, stronger effect = lower value 0.861 | S. cerevisiae deletion strains, locus YLR403W, strain SFP1, stronger effect = lower value 0.754 | S. cerevisiae deletion strains, locus YML070W, strain DAK1, stronger effect = lower value 0.86 | S. cerevisiae deletion strains, locus YMR001C, strain CDC5, stronger effect = lower value 0.957 | S. cerevisiae deletion strains, locus YMR205C, strain PFK2 (second series), stronger effect = lower value 0.873 | S. cerevisiae deletion strains, locus YMR277W, strain FCP1, stronger effect = lower value 0.959 | S. cerevisiae deletion strains, locus YNL006W, strain LST8, stronger effect = lower value 0.984 | S. cerevisiae deletion strains, locus YNL020C, strain ARK1, stronger effect = lower value 0.844 | S. cerevisiae deletion strains, locus YNL161W, strain CBK1, stronger effect = lower value 0.977 | S. cerevisiae deletion strains, locus YNL183C, strain NPR1, stronger effect = lower value 0.791 | S. cerevisiae deletion strains, locus YNL207W, strain RIO2, stronger effect = lower value 0.962 | S. cerevisiae deletion strains, locus YNL222W, strain SSU72, stronger effect = lower value 0.97 | S. cerevisiae deletion strains, locus YNL307C, strain MCK1 (second series), stronger effect = lower value 0.839 | S. cerevisiae deletion strains, locus YOL078W, strain AVO1, stronger effect = lower value 0.962 | S. cerevisiae deletion strains, locus YOL136C, strain PFK27, stronger effect = lower value 0.854 | S. cerevisiae deletion strains, locus YOR061W, strain CKA2, stronger effect = lower value 0.749 | S. cerevisiae deletion strains, locus YOR119C, strain RIO1, stronger effect = lower value 0.869 | S. cerevisiae deletion strains, locus YOR231W, strain MKK1, stronger effect = lower value 0.846 | S. cerevisiae deletion strains, locus YOR329C, strain SCD5, stronger effect = lower value 0.975 | S. cerevisiae deletion strains, locus YPL031C, strain PHO85, stronger effect = lower value 0.873 | S. cerevisiae deletion strains, locus YPL153C, strain RAD53, stronger effect = lower value 0.837 | S. cerevisiae deletion strains, locus YPL204W, strain HRR25, stronger effect = lower value 0.848 | S. cerevisiae deletion strains, locus YPL209C, strain IPL1, stronger effect = lower value 0.966 | S. cerevisiae deletion strains, locus YPR025C, strain CCL1, stronger effect = lower value 0.966 | S. cerevisiae deletion strains, locus YPR106W, strain ISR1, stronger effect = lower value 0.942 | S. cerevisiae deletion strains, locus YPR111W, strain DBF20, stronger effect = lower value 0.935 | S. cerevisiae deletion strains, strain NNK1, stronger effect = lower value 0.961 | S. cerevisiae deletion strains, strain TSCII, stronger effect = lower value 0.953
